# Calls of active or inactive are those of the source.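 The calls were made as follows: active = fitted half-maximal concentration AC50 at or below ten times the highest valid tested dose, with signal falling as DNA is displaced (actives reach about 34 µM in these data); inconclusive = flat fit at moderate signal loss, or poor fit quality; inactive = the rest, including signal rising instead of falling.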
# Assay: DNA intercalators displacing acridine orange, dose response, artefact control for KSHV LANA DNA-binding inhibitor project, biochemical, fluorescence polarization, cherry-picked samples, set 2 (AID 504727)
# Settings: AC50: Acridine orange-DNA displacement; series mostly up to 35 µM
row,Compound,AC50
1,COc1cccc(NC(=O)CN(C)C(=O)c2cc3ccccc3cc2OC)c1,inactive
2,Cc1ccsc1/C=N/NC(=O)Cc1ccc(Cl)cc1,inactive
3,CC1=NN(c2cccc(C(=O)O)c2)C(=O)/C1=C\C=C\c1ccco1,inactive
4,O=C1/C(=C/c2ccco2)SC(=S)N1c1cccnc1,inactive
5,CN(C)/C=N/c1nc2nccc(-c3ccc(Cl)cc3)n2n1,inactive
6,Cc1cccc(N2C(=O)c3cccc4c(N)ccc(c34)C2=O)c1,4.82 µM (active)
7,COc1ccc2noc3c2c1C(=O)c1ccccc1-3,0.241 µM (active)
8,O=S(=O)(O)c1cc(O)c(N=Nc2ccc(O)cc2O)c2ccccc12,inactive
9,O=C(O)CC1(CC(=O)NCc2ccncc2)CCCCC1,inactive
10,O=C(NC1CCCCC1)c1cc([N+](=O)[O-])ccc1N1CCOCC1,inactive
11,Oc1ccccc1C=Nc1ccccc1-c1nc2ccccc2[nH]1,inactive
12,CC1(C)CCCN(C(=O)c2coc(=O)c(Br)c2)C1,inactive
13,Cc1cccc(Nc2nc(N)c([N+](=O)[O-])c(NCc3ccccc3)n2)c1,inactive
14,O=C(NC1(O)C(=O)c2ccccc2C1=O)c1c(Cl)cccc1Cl,inactive
15,COc1ccc(C(=O)N/N=C/c2ccc(OC)c(COc3ccccc3)c2)cc1,inactive
16,CC(=O)O[C@@H]1[C@@H](OC(C)=O)[C@H](n2ccc3cc([N+](=O)[O-])ccc32)OC[C@@H]1OC(C)=O,inactive
17,Cc1cc(S(=O)(=O)NC2CCN(Cc3ccccc3)CC2)c(C)cc1Cl,inactive
18,Cn1c(=O)c2c(nc(SCC(=O)NCc3ccc4c(c3)OCO4)n2Cc2ccc(Cl)cc2)n(C)c1=O,inactive
19,COc1ccccc1CNC(=O)CCS(=O)(=O)c1cccs1,inactive
20,COC(=O)c1c(C)oc2ccc(N(C(C)=O)S(=O)(=O)c3ccccc3)cc12,inactive

row,Compound,AC50
1,CN(C)CCCNC(=O)c1ccccc1Oc1ccccc1,inactive
2,COc1ccc(C2c3ccc(O)cc3Oc3ncn(CCCO)c(=N)c32)cc1OC (centres undefined),inactive
3,CCC1(c2ccccc2)NC(=O)N(CC(=O)Nc2ccc(OC)nc2)C1=O (centres undefined),7.64 µM (active)
4,O=C(Nc1ccccc1F)c1coc(=O)c(Br)c1,inactive
5,Cc1cc(Cl)ccc1N1C(=O)CC(NNC(=O)c2cccnc2)C1=O (centres undefined),inactive
6,CSc1ncccc1C(=O)OCCCC(=O)c1ccc(F)cc1,inactive
7,O=c1cc(-c2ccc(O)c(O)c2)oc2cc(O[C@@H]3O[C@H](CO)[C@@H](O)[C@H](O)[C@H]3O)cc(O)c12,inactive
8,CC(C)C(=O)N1CCN(c2ccccc2NC(=S)NC(=O)c2ccco2)CC1,inactive
9,Cc1cccnc1NC1(C(F)(F)F)N=C2SCCN2C1=O (centres undefined),inactive
10,O=c1cc2c(=O)oc3cc(O)c(O)oc3c2c(O)c1O,inactive
11,O=C(O)/C=C/C(=O)Nc1ccc(Cc2ccc(NC(=O)/C=C/C(=O)O)cc2)cc1,inactive
12,CC(C)(CS(=O)(=O)[O-])NC(=O)CC[N+](C)(C)CCO,inactive
13,c1ccc2[nH]c3cc4ncnc4cc3nc2c1,11.7 µM (active)
14,Cc1cccc(-c2nsc(SCC(=O)Nc3nccs3)n2)c1,inactive
15,Cn1c(=O)c(NCCc2ccccc2)c2c3c(cccc31)C(=O)c1ccccc1-2,1.14 µM (active)
16,C=CCn1c(C)cc(-c2csc(NC(=O)CCc3nc4ccccc4c(=O)[nH]3)n2)c1C,inactive
17,Cc1c(C#N)c(=O)c(-[n+]2ccccc2)c([S-])n1-c1ccc(Cl)cc1,inactive
18,CCCCN(C(=O)C(C)Oc1ccc(Br)cc1)c1c(N)n(CC(C)C)c(=O)[nH]c1=O (centres undefined),inactive
19,COc1cc(SC)ccc1C(=O)OCC(=O)N1CCN(C(C)=O)CC1,inactive

# — PubChem BioAssay AID504727 (Broad Institute, 2011)
